Inconclusive results are not listed. A call without a number means that no potency is given here. Active and inactive are the calls of the source. Calls come from the whole dose curve; as a rule, active = well fitted curve in the direction sought with a large enough effect; inconclusive = small, poorly fitted or top-dose-only effect, or another doubt; inactive = no such curve, though single readings can be large; an effect the other way counts as inactive or inconclusive.
Columns and labels:
[1] = qHTS for ATAD5 Agonist screened against the NCATS CANVASS Library (AID 1347367);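 note: luciferase reporter driven by ATAD5 which rises upon DNA damage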
Method in brief: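 Step one plated reporter cells and let them acclimate 5hr. Step two pinned compounds with MMS as positive and 0.46% DMSO as negative control. After 16hr incubation, fluorescence viability then luminescence were read.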

[2] = G06 Cancer Cell Toxicity qHTS against the NCATS CANVASS Library (AID 1347368); note: potency is the fitted concentration of half-maximal effect; nearly all actives have a fitted effect of over 60% in size
Method in brief: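 Cells were plated at 500 per well, then compounds were added over an 11-point range. After 72 hr at 37C, CellTiterGlo was added and luminescence measured as ATP content.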

[3] = MCF7 Cancer Cell Toxicity qHTS against the NCATS CANVASS Library (AID 1347369); note: series mostly up to about 46 µM
Method in brief: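 Cytotoxicity is measured by ATP content: MCF7 cells at 500 per well receive an 11-point compound series and, after 72 hr at 37C, are lysed with CellTiterGlo for luminescence.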

[4] = qHTS for ATAD5 Antagonist screened against the NCATS CANVASS Library (AID 1347370);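 note: HEK293T cells carrying an ATAD5 luciferase reporter co-treated with 10 µM 5-fluorouridine; series mostly up to about 46 µM; nearly all actives have a fitted effect of over 65% in size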
Method in brief: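 Compounds (11-point) co-dosed with 10 µM 5-FUrd for 16 h at 37 °C onto HEK293T-ATAD5 luciferase reporter cells. Viability measured by CellTiter-Fluor fluorescence, then ATAD5 reporter signal by luminescence.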

[5] = J3T Cancer Cell Toxicity qHTS against the NCATS CANVASS Library (AID 1347371)
Method in brief: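 Luminescence from CellTiterGlo, reporting cellular ATP, serves as the viability measure after 72 hr compound treatment of J3T canine glioma cells seeded at 500 cells/well.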

[6] = biological target: Nuclear receptor subfamily 1 group I member 3 (Homo sapiens) (UniProt Q14994); assay: qHTS for Constitutive Androstane Receptor (CAR) Antagonist screened against the NCATS CANVASS Library (AID 1347372);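 note: cells stimulated with 50 nM CITCO agonist so inhibition reflects antagonism; luciferase from CYP2B6 promoter reporter driven by hCAR in HepG2 cells; series mostly up to about 46 µM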
Method in brief: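 Cells were seeded and left 4hr to attach, then received compound at 11 concentrations and 50 nM CITCO. Following 24hr incubation, fluorescence viability and luciferase luminescence were read sequentially.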

[7] = biological target: Nuclear receptor subfamily 1 group I member 3 (Homo sapiens) (UniProt Q14994); assay: qHTS for Constitutive Androstane Receptor (CAR) Agonist screened against the NCATS CANVASS Library (AID 1347373);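 note: every well also contained 1.5 µM PK11195 alongside the test compound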
Method in brief: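 Cells were plated and allowed to attach for 4hr, then dosed with compound in an 11-point series alongside 1.5uM PK11195. After 24hr at 37C, viability was measured fluorometrically and CAR-driven CYP2B6 reporter luminescence was recorded.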

[8] = qHTS for Hypoxia signaling pathway (HIF-1) antagonists against the NCATS CANVASS Library (AID 1347374);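 note: HRE-bla ME-180 cells stimulated with cobalt chloride to stabilize HIF-1alpha; series mostly up to about 38 µM; nearly all actives have a fitted effect of over 60% in size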
Method in brief: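 Antagonism scored as loss of CoCl2-driven (60 uM stock added) HRE beta-lactamase signal, read by CCF4 FRET at 460/530 nm. Compounds were tested in an 11-point series on ME-180 reporter cells for 17 hrs at 37C, with parallel CellTiter-Glo cytotoxicity.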

[9] = qHTS for Hypoxia signaling pathway (HIF-1) agonists against the NCATS CANVASS Library (AID 1347375)
Method in brief: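 Cells plated and rested 5 h, compounds pinned in DMSO across 11 concentrations, incubated 17 h at 37C, loaded with CCF4-AM for 2 h, fluorescence read at 460 and 530 nm, then CellTiter-Glo luminescence measured for viability and normalization.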

[10] = 10-beta competent E. coli microbial cell viability qHTS against the NCATS CANVASS Library (AID 1347376); note: series mostly up to about 46 µM
Method in brief: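 Bacterial suspension diluted to 0.2 OD was dosed with compounds, 11-point series, then held overnight at 37C. BacTiter-Glo reagent was added, and after 20 min at room temperature ATP-dependent luminescence was measured.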

[11] = DH5-alpha competent E. coli microbial cell viability qHTS against the NCATS CANVASS Library (AID 1347377); settings: outcome: dose series up to 46.1 µM unless noted
Method in brief: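 Bacteria were dispensed at 0.2 OD, then compounds were pin-transferred. Plates were incubated overnight at 37C, after which BacTiter-Glo was added and luminescence measured 20 min later.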

[12] = qHTS for H2AX Agonists against the NCATS CANVASS Library (AID 1347378);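 note: phospho-H2AX S139 level in CHO-K1 lysates by TR-FRET emission ratio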
Method in brief: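 Following overnight seeding, CHO-K1 cells are incubated with a concentration series of compound for 3 hr at 37C (final DMSO 0.76%). Cells are then lysed, detection antibodies added, and emission ratio 665/620 nm recorded after 24 hr at room temperature.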

[13] = qHTS for Inflammasome Signaling Inhibitors: IL-1-beta AlphaLISA screen against the NCATS CANVASS Library (AID 1347379);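 note: human THP-1 cells primed with LPS then triggered with ATP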
Method in brief: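 Secreted IL-1B from human THP-1 cells quantified by AlphaLISA 16 hr after compound addition (final up to 57.5 uM). A 1 hr compound pretreatment preceded inflammasome activation with 250 ng/mL LPS plus 1.25 mM ATP (final).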

[14] = Inflammasome Signaling qHTS Counterscreen: IL-1-beta AlphaLISA counterscreen against the NCATS CANVASS Library (AID 1347381);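 note: cell-free check with purified IL-1β in medium and no THP-1 cells; series mostly up to about 57 µM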
Method in brief: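 Purified IL-1-beta (4 pg/well) + compound, 11-pt conc. series; acceptor beads 6 ug/mL + biotin-Ab 0.6 nM final, 1 h RT; SA-donor 24 ug/ml final, 30 min dark RT; read ex 680/em 615.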

[15] = Cytotoxicity qHTS for assessment of Hepg2 cells membrane integrity screened against the NCATS CANVASS Library (AID 1347387)
Method in brief: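 Cells were seeded at 2000 per well and left overnight to attach. Compounds were pin-transferred to give 0.59 nM - 46 uM in an 11-point series and incubated 5 hr at 37C. CytoTox-ONE reagent was added and, after 10 min at room temperature, fluorescence (ex 560, em 590 nm) was read.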

[16] = qHTS for Activators of p53 Stress Response Pathway screened against the NCATS CANVASS Library (AID 1347388)
Method in brief: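 p53RE-bla HCT-116 cells (4000/well) were plated 5 h at 37C, exposed to compounds for 16 h at 37C over an 11-point concentration series, then loaded with CCF4 for 2 h at room temperature; 460/530 nm emission ratio read.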

[17] = qHTS assay for small molecule disruptors of mitochondrial membrane potential screened against the NCATS CANVASS Library (AID 1347389); note: series mostly up to about 46 µM; nearly all actives have a fitted effect of over 60% in size
Method in brief: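 Mitochondrial depolarization in HepG2 cells is scored as a falling aggregate-to-monomer fluorescence ratio after 1 hr compound exposure and 30 min staining with Mito-MPS dye at 37C, each compound tested as an 11-point titration.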

[18] = qHTS for activators of Nrf2/ARE signaling pathway screened against the NCATS CANVASS Library (AID 1347391); note: potency is the fitted concentration of half-maximal effect; nearly all actives have a fitted effect of over 60% in size
Method in brief: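 Beta-lactamase reporter signal, read as 460 and 530 nm emission under 405 nm excitation after 2 h CCF4 loading, reflected ARE activation in HepG2 cells treated 16 h with an 11-point series.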

[19] = qHTS for activators of dead-cell proteases activity screened against the NCATS CANVASS Library (AID 1347392);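 note: luminescence from protease leaking out of membrane-damaged cells cleaving impermeant substrate; rising signal means more cytotoxicity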
Method in brief: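 Cytotoxicity in HepG2 cells was assessed by released protease cleaving AAF-aminoluciferin, with luminescence as signal. Exposure lasted 5 h at 37C across an 11-point series.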

[20] = qHTS for inhibitors of ER calcium dysfunction: SERCaMP assay screened against the NCATS CANVASS Library (AID 1347393);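 note: series mostly up to about 77 µM; lower secreted reporter signal means inhibitor of ER calcium depletion; nearly all actives have a fitted effect of over 40% in size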
Method in brief: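 qHTS in SH-SY5Y reporter cells: 16 h compound pretreatment, 4 h thapsigargin, then secreted Gaussia luciferase measured by luminescence.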

[21] = Vero-766 cells viability qHTS against the NCATS CANVASS Library: Counterscreen for Zika virus inhibition assay (AID 1347394)
Method in brief: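 This cytotoxicity counterscreen uses African green monkey Vero 766 cells in the absence of Zika virus. Compounds are incubated with cells for 72 h, and ATP-based luminescence reports viability.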

[22] = qHTS for inhibitors of Wild type Zika virus screened against the NCATS CANVASS Library (AID 1347396);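 note: ATP luminescence of surviving cells so rescue from viral cell killing; series mostly up to about 46 µM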
Method in brief: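 Luminescent CellTiter Glo read-out of virus-induced cytotoxicity, 72 h post-infection, in Vero 766 cells. Compounds were tested at 11 concentrations; uninfected, vehicle-treated wells defined 100% inhibition.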

[23] = Viability qHTS for inhibitors of the SERCaMP assay screened against the NCATS CANVASS Library (AID 1347400); note: series mostly up to about 92 µM; nearly all actives have a fitted effect of over 70% in size
Method in brief: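 Seed SH-SY5Y-GLuc SERCaMP MJH297 cells at 1000 per well, incubate 4 h, add compounds across an 11-point range, incubate 48 h at 37C, then add CellTiter-Glo and read luminescence.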

[24] = Redox Reaction Profiling qHTS: Assay Interference Panel against the NCATS CANVASS Library (AID 1347401)
Method in brief: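 Quantitative HTS over an 11-point series was run in HEPES pH 7.3 with 50 mM NaCl, 200 uM DTT and 5 uM resazurin. Initial and 15-min resorufin fluorescence readings were taken.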

Nuclear receptor subfamily 1 group I member 3 (Homo sapiens), sequence (Q14994 whole entry, looked up): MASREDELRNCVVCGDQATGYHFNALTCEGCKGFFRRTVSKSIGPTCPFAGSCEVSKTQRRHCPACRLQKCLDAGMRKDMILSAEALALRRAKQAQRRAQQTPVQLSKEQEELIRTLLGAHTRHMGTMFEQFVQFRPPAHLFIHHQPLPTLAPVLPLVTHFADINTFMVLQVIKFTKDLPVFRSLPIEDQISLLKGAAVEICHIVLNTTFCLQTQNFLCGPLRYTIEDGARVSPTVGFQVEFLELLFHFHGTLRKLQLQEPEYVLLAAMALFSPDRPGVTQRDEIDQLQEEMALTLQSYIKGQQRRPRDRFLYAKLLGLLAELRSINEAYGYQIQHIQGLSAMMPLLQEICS

C[C@]12CC[C@]3(C1)[C@H](CC2=O)CC(OC(=O)c1ccccc1)[C@H]1[C@@](CO)(C(=O)O)CCC[C@@]13C (some centres undefined)
Potency [1]: inactive
Potency [2]: 10.5 µM (active)
Potency [3]: inactive
Potency [4]: inactive
Potency [5]: inactive
Potency [6]: inactive
outcome [7]: inactive
Potency [8]: inactive
Potency [9]: inactive
outcome [10]: inactive
outcome [11]: inactive
Potency [12]: inactive
Potency [13]: inactive
outcome [14]: inactive
outcome [15]: inactive
Potency [16]: inactive
Potency [17]: inactive
Potency [18]: 18.6 µM (active)
Potency [19]: inactive
Potency [20]: inactive
Potency [21]: inactive
Potency [22]: inactive
Potency [23]: inactive
Potency [24]: inactive

Source: PubChem BioAssay (NCATS)
